Assay results published in PubChem BioAssay (NCATS).
Values without a mark were called inactive. Results filed as inconclusive are left out. Activity calls are given as the source filed them. Calls follow the shape of the dose curve; as a rule, active = well fitted curve in the direction sought with a large enough effect; inconclusive = small, poorly fitted or top-dose-only effect, or another doubt; inactive = no such curve, though single readings can be large; an effect the other way counts as inactive or inconclusive.

Biological target: Guanine nucleotide-binding protein G(i) subunit alpha-1 (Homo sapiens) (UniProt P63096)
Assay: qHTS Assay for Inhibitors of RGS12 GoLoco Motif Activity (Green Fluorophore) (AID 879);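 also: 0% = labeled peptide with Gαi1 and full inhibition = labeled peptide alone without protein; negative values mean loss of peptide binding seen as reduced polarization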
Conditions: Galphai1/FITC-RGS12 GoLoco peptide, fluorescence polarization; series mostly up to 57.1 µM; activity, negative = inhibition: at the top concentration
Procedure, shortened: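 A drop in FITC polarization marked displacement of the FITC-tagged RGS12 GoLoco peptide (10 nM) from Gαi1 (50 nM). Compounds were incubated 10 min at room temperature in Tris pH 7.5 buffer containing 150 mM NaCl, 0.1 mM GDP and 0.05% NP40; unlabeled peptide titration served as control.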

Chain of Guanine nucleotide-binding protein G(i) subunit alpha-1 (Homo sapiens) (P63096 whole entry, looked up): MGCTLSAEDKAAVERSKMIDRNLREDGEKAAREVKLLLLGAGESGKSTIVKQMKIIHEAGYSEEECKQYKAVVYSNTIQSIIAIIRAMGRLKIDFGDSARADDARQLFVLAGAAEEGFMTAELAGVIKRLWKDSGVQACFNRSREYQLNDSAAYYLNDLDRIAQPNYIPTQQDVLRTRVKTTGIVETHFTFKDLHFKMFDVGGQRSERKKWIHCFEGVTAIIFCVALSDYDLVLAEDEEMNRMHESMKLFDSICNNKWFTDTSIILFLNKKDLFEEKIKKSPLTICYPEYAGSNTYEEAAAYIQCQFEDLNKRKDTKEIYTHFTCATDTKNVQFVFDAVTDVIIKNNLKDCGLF

| SMILES | activity, negative = inhibition [%] |
| --- | --- |
| N[C@@H]1C[C@H]1c1ccccc1 | -4.87 |
| Cc1ccc(S(=O)(=O)N[C@@H](CCCCN)C(=O)CCl)cc1 | -23.3 |
| c1ccc(C2CC2)c(OCC2=NCCN2)c1 | -16.3 |
| CCCN1CCC[C@@H]2Cc3nc(N)ncc3C[C@H]21 | -3.76 |

Biological target: Cytochrome P450 2C9 (Homo sapiens) (UniProt P11712)
Assay: qHTS Assay for Inhibitors and Substrates of Cytochrome P450 2C9 (AID 883); also: nearly all actives have a fitted effect of over 60% in size; also: potency is read from the fitted curve at half-maximal effect; as to activity change, negative = inhibition: % is scaled to controls: 0 for no effect and ±100 for the full control effect
Conditions: recombinant CYP2C9, luciferin-H luminescence, 60 min; series mostly up to 57.1 µM; activity change, negative = inhibition: at the top concentration
Procedure, shortened: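 Human CYP2C9 (10nM) hydroxylated Luciferin-H (100uM, at its KM) to luciferin in 25mM KPO4. Compound was preincubated 10 min at 37C, then NADPH regeneration started a 60 min reaction at 37C. Luminescence was read after detection reagent, normalized to 57uM sulphaphenazole.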

Chain of Cytochrome P450 2C9 (Homo sapiens) (P11712 whole entry, looked up): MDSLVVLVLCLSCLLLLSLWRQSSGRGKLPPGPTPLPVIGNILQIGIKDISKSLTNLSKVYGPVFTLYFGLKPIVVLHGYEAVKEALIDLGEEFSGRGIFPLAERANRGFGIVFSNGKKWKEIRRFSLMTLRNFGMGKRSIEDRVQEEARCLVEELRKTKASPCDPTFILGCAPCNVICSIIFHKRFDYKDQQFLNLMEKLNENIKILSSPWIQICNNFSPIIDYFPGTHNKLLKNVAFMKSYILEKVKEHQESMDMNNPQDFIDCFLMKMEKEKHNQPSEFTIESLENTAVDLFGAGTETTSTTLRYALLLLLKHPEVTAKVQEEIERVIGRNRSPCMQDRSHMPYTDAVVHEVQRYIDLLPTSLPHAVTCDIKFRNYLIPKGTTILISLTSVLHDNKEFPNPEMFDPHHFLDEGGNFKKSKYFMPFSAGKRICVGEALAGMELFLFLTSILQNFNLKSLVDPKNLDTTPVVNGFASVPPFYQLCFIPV

| SMILES | Potency | activity change, negative = inhibition [%] |
| --- | --- | --- |
| COc1cc2c(c(OC)c1OC)-c1ccc(OC)c(=O)cc1[C@@H](NC(C)=O)CC2 | 3.16 µM (active) |  |
| CCCN(CCC)CCc1cccc2c1CC(=O)N2 |  | 50.3 |
| COc1ccc(Cc2nccc3cc(OC)c(OC)cc23)cc1OC | 12.6 µM (active) |  |

Biological target: Cytochrome P450 3A4 (Homo sapiens) (UniProt P08684)
Assay: qHTS Assay for Inhibitors and Substrates of Cytochrome P450 3A4 (AID 884); also: nearly all actives have a fitted effect of over 50% in size; also: potency is read from the fitted curve at half-maximal effect; as to activity change, negative = inhibition: % is scaled to controls: 0 for no effect and ±100 for the full control effect
Conditions: recombinant CYP3A4, Luciferin-PPXE luminescence; series mostly up to 57.1 µM; activity change, negative = inhibition: at the top concentration
Procedure, shortened: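 Luminescent readout of luciferin produced by CYP3A4 (20 nM) dealkylation of Luciferin-PPXE, 25 uM (its KM). NADPH-driven reaction ran 60 min at RT after 10 min compound preincubation; data scaled to 57 uM ketoconazole as 100% inhibition.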

Chain of Cytochrome P450 3A4 (Homo sapiens) (P08684 whole entry, looked up): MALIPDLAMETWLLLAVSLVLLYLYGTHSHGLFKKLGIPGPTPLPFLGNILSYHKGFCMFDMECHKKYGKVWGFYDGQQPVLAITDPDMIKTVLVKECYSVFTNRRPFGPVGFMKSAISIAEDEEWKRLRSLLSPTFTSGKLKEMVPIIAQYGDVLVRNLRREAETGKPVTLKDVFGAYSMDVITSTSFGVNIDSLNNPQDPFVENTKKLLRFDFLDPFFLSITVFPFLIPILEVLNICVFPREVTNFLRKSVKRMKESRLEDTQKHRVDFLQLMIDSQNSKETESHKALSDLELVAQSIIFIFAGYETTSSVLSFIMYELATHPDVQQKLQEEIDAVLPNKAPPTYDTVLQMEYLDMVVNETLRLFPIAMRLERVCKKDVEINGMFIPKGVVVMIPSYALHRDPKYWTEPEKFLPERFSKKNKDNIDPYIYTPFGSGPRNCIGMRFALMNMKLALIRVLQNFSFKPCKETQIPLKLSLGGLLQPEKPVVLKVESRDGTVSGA

| SMILES | activity change, negative = inhibition [%] | Potency |
| --- | --- | --- |
| CC(C)=CC1C(C(=O)OCc2cccc(Oc3ccccc3)c2)C1(C)C (centres undefined) | -8.16 |  |
| O=C(O)c1ccc2[nH]cc(CCCCN3CC=C(c4ccccc4)CC3)c2c1 | -11.7 |  |
| CC(=O)Nc1cc([As](=O)(O)O)ccc1O | -0.352 |  |
| Cc1cc(SCc2sc(-c3ccc(C(F)(F)F)c(F)c3)nc2C)ccc1OCC(=O)O |  | 7.94 µM (active) |
| O=[N+]([O-])c1cc([As](=O)(O)O)ccc1O | 0.785 |  |
| CC(CCc1ccccc1)NC(C)C(O)c1ccc(O)cc1 (centres undefined) | 13.4 |  |
| COc1ccc(C(CN(C)C)C2(O)CCCCC2)cc1 (centres undefined) | -0.142 |  |
| CC[N+]1(C)CCCC(OC(=O)C(O)(c2ccccc2)c2ccccc2)C1 (centres undefined) | -10.8 |  |
| CCC1(C2=NCCN2)Cc2ccccc2O1 (centres undefined) | -1.48 |  |
| NCCc1cc(O)c(O)cc1O | -12.1 |  |

Biological target: Cytochrome P450 3A4 (Homo sapiens) (UniProt P08684)
Assay: qHTS Assay for Activators of Cytochrome P450 3A4 (AID 885); also: nearly all actives have a fitted effect of over 65% in size
Conditions: recombinant CYP3A4, Luciferin-PPXE luminescence, 60 min; series mostly up to 57.1 µM; activity change, positive = activation: at the top concentration
Procedure, shortened: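 Human CYP3A4 dealkylates Luciferin-PPXE to luciferin, which luciferase detection converts to light. Substrate was at its KM (25uM), buffer 200mM KPO4, reaction 60 min at RT.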

| SMILES | activity change, positive = activation [%] | outcome |
| --- | --- | --- |
| Cc1cc(SCc2sc(-c3ccc(C(F)(F)F)c(F)c3)nc2C)ccc1OCC(=O)O | -63.5 |  |
| CC(C)(C)NCC(O)c1cc(Cl)c(N)c(Cl)c1 (centres undefined) | -60.4 |  |
| COc1ccc(Cc2nccc3cc(OC)c(OC)cc23)cc1OC |  | inactive |
| CCC1C(=O)OCC1Cc1cncn1C (centres undefined) | -66 |  |
| CC(C)CC(N(C)C)C1(c2ccc(Cl)cc2)CCC1 (centres undefined) | -104 |  |

Biological target: Cytochrome P450 2D6 (Homo sapiens) (UniProt P10635)
Assay: qHTS Assay for Inhibitors and Substrates of Cytochrome P450 2D6 (AID 891); also: potency is read from the fitted curve at half-maximal effect; nearly all actives have a fitted effect of over 60% in size
Conditions: recombinant CYP2D6, luciferin-ME EGE luminescence; series mostly up to 57.1 µM; activity change, negative = inhibition: at the top concentration
Procedure, shortened: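 Luminescent read-out of luciferin formed by 5 nM human CYP2D6 demethylating 30 uM Luciferin-ME EGE (Km level) over 60 min at room temperature after NADPH regeneration addition. Data normalized to full inhibition by 1.43 uM quinidine.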

Chain of Cytochrome P450 2D6 (Homo sapiens) (P10635 whole entry, looked up): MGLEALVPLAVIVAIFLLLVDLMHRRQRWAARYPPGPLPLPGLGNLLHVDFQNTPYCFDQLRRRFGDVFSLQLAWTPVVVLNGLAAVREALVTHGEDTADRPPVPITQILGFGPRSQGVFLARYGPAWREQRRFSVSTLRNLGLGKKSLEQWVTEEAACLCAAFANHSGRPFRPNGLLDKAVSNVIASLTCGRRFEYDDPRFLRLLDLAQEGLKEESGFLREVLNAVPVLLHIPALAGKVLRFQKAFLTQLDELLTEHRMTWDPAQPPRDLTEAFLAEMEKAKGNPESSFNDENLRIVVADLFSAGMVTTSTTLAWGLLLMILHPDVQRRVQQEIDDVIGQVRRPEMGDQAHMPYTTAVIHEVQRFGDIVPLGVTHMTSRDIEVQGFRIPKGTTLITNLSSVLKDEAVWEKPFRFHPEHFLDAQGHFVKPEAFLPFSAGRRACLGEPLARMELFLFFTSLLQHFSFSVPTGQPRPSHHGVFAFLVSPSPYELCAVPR

| SMILES | Potency |
| --- | --- |
| COc1cc2c(c(OC)c1OC)-c1ccc(OC)c(=O)cc1[C@@H](NC(C)=O)CC2 | 0.794 µM (active) |
| Cc1nc2n(c(=O)c1CCN1CCC(c3noc4cc(F)ccc34)CC1)CCCC2 | 3.16 µM (active) |
| CCCN(CCC)CCc1cccc2c1CC(=O)N2 | 3.16 µM (active) |
| c1ccc(C2CC2)c(OCC2=NCCN2)c1 | 5.01 µM (active) |
| COc1ccc(Cc2nccc3cc(OC)c(OC)cc23)cc1OC | 12.6 µM (active) |
| Cc1c(OCC(F)(F)F)ccnc1CS(=O)c1nc2ccccc2[nH]1 (centres undefined) | 31.6 µM (active) |
| CN(C)CCC=C1c2ccccc2CCc2ccccc21 | 7.94 µM (active) |
